Assay outcomes as filed in PubChem.
The entries come from a sample that favours hits as a whole.
Pf Dd2 inh – Plasmodium falciparum Dd2 growth inhibition. Potency, µM (doses to about 28.9 µM), without a hit: at the highest dose activity, negative = inhibition, usual class: inhibitors. P. falciparum Dd2 growth, SYBR Green, 72 h. AID 1347417. hit rate 4.3% among 120,000; active = well fitted inhibition curve with a large enough effect;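 note: plate controls were DMSO vehicle for no effect and reference drug for full effect; nearly all actives have a fitted effect of over 65% in size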
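Readout: SYBR Green fluorescence, 485 nm excitation, 535 nm emission, after ~16 h lysis at 37C. Before that, Dd2-infected red cells (2.5% hematocrit) grew 72 h with compound, 29 uM top final concentration.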
An asterisk follows results filed as active; i = inactive; [ ] = another dose, or the depositor's remark. Potency is the fitted concentration of half-maximal effect.

SMILES	Pf Dd2 inh
Cn1cc(C(=O)NCC2CN(C(=O)c3ccccc3)CC23CN(c2ccccc2)C3)cn1 (stereo not given)	i
CCC1=NS(=O)(=O)c2cc(NC(=O)C3CC3)ccc2N1CCOC	-16%
COc1cccc(NS(=O)(=O)c2ccc3c(c2)CCCN3C(=O)C2CCC2)c1	-23%
O=C(C1CCCC1)N1CC(c2nc(CCOCC3CCOCC3)no2)C1	i
Cc1nccn1CC(=O)N[C@@H]1CN(Cc2ccccn2)C[C@H]1CO	19%
Cc1cccc(C)c1NC(=O)c1cccc(CN2CCCC2C)c1 (stereo not given)	10µM*
Cc1cn2nc(C(=O)NCc3ccccc3C(F)(F)F)cc2c(N2CCCC2)n1	-18%
CC(=O)NCC(=O)N1CCCC2(CN[S+](=O)([O-])c3cccnc3O2)C1 (stereo not given)	10%
O=C(NCCN1CCCCC1)c1cc2c(s1)CCN(C(=O)c1ccc(Cl)cc1)C2	-5%
CCc1ccc(OCCCSc2nc(-c3ccc(C(C)(C)C)cc3)nc3cc(=O)[nH]n23)cc1	11µM*
COc1ccc(CCNC(=O)c2ccc3c(c2)nc2n3CCC(C)C2)cc1OC (stereo not given)	1%
CCOc1ccc(-c2cn3c(n2)sc2cc(C(=O)NC4CCCc5ccccc54)ccc23)cc1 (stereo not given)	-20%
CC(C)N[C@H]1C[C@@H](Cc2cc(CCO)on2)C1(C)C	-9%[44.1 µM]
O=C(c1ccccc1OCC1CCCN(C2CCCC2)C1)N1CCCC1 (stereo not given)	i
O=C(c1ccccn1)N1CCC(N2Cc3ccccc3C2=O)CC1	23%
O=C(COc1ccccc1)N1C[C@@H]2C[C@H](C1)c1c(NS(=O)(=O)c3ccccc3)ccc(=O)n1C2	-25%
CCc1cc2c(-c3ccccc3)cc(=O)oc2c2c1OCN(Cc1ccc(F)cc1)C2	3.5µM*
CCOc1ccc(N2CC(c3nc4ccccc4n3CCC3CCCCC3)CC2=O)cc1 (stereo not given)	11µM*
CCOC(=O)CCNC(=O)N1CCCC(Cn2cnc3cccnc32)C1 (stereo not given)	18%
CCOC(=O)c1ccc(N2C(=O)Cc3cc(OCC)c(OCC)cc3C2c2ccccc2)cc1 (stereo not given)	40%
O=C(c1ccsc1)N1CCC(Cc2nc(C3CCOCC3)no2)CC1	63%
O=C(c1cccnn1)N1C[C@H]2CN(C3CCOCC3)C[C@@]2(C(=O)O)C1	-8%
CC(=O)N1CCOc2cc(S(=O)(=O)NC(C)c3ccccc3)c(Cl)cc21 (stereo not given)	3%
CCn1ncc(C(=O)N[C@@H]2CN(c3ncccn3)C[C@H]2CO)c1C	19%
CCOC(=O)c1nc(Nc2ccccc2C)c2ccccc2n1	28%
SMILES	Pf Dd2 inh
COc1ccccc1CNC(=O)[C@@H]1Cc2cn(C)c3cccc(c23)[C@H](CC(C)C)N1	-13%[44.1 µM]
O=C(NCc1nc2c(s1)CCCC2)C1NCCc2[nH]cnc21 (stereo not given)	-3%
Cc1noc(C)c1NC(=O)N[C@@H]1C[C@H](Cn2cc(CN3CCS(=O)(=O)CC3)nn2)[C@@H](O)[C@H]1O	12%
CCOc1ccc(CN2C(=O)c3ccccc3Sc3ccc(C(=O)N4CCN(C)CC4)cc32)cc1	0.13µM*
COCCOCc1nc(C2CCCN2S(=O)(=O)Cc2ccccc2F)no1 (stereo not given)	-4%
CN1CCCCCC(O)c2cc(C(=O)NCc3nc4ccccc4n3C)ccc21 (stereo not given)	i
O=C(NC1CCCc2c1[nH]c1ccccc21)c1n[nH]c2c1CCCC2 (stereo not given)	-11%
COc1cccc(CC(=O)N2CCc3nn(C)c(=O)n3CC2)c1	15%
Cc1c(-c2ccc(F)cc2)[nH]c2ccc(CNC(=O)c3cnn(C)c3)cc12	-19%
COc1cc(OC)c(Nc2c3c(nc4nc(-c5cccs5)nn24)CCCC3)cc1Cl	11µM*
COC1C(=O)N(c2cccc(F)c2)C12CCN(C(=O)c1cnc(C)cn1)CC2 (stereo not given)	-8%
CC(C)C(=O)N1Cc2ccccc2CC2(CCCN(Cc3ccccc3)C2)C1 (stereo not given)	3.5µM*
COCc1nc(CCN)no1	-11%
CC(=O)c1cccc(NC(=O)c2sc3nc4c(cc3c2N)CCCC4)c1	25%
Cc1ccc(C(=O)NCCSc2c[nH]c3ccccc23)cc1C	7%
O=C1NC2(CCN(Cc3ccccc3)C2)COc2ccccc21 (stereo not given)	10µM*
Cc1cc2nn(-c3ccc(F)cc3)nc2cc1NC(=O)c1cc(Cl)ccc1Cl	28%
O=C(CCc1nc(-c2ccccc2)no1)NC1CCCN(CCCc2ccccc2)C1 (stereo not given)	7.1µM*
COc1ccc(-c2ccc3nnc(CNC(=O)Cc4cccc(OC)c4)n3n2)cc1	i
